The test deals with FGFR4. As to conditions: concentration: 1 μM, replicates: in singlicate; n = 1.
For `FC(F)(F)c1ccc(/C=C/c2cncnc2Nc2ccc3[nH]c(Cc4ccccc4)nc3c2)cc1` [GW709199], the “%Inh” value amounted to 4%. As for `CN(C)Cc1ccc(-c2ccc3c(Nc4ccc(Oc5ccccn5)cc4)ccnc3c2)o1` [GW567148], the “%Inh” value is recorded as 0%. For the molecule `Cc1ccc(F)c(C(=O)Nc2cccc(-c3nn4ccccc4c3-c3ccnc(Nc4cccc(F)c4)n3)c2)c1F` [GSK361061], the “%Inh” value is 11%.

As to `Cc1occc1-c1ncc(OC[C@@H](N)Cc2c[nH]c3ccccc23)cc1-c1ccc2[nH]nc(C)c2c1.O=C(O)C(F)(F)F` [GSK682037], the “%Inh” value is given as 0%. On to `CN(C)S(=O)(=O)c1cc(-c2ccc3nccc(-c4cccc(S(N)(=O)=O)c4)c3c2)cnc1N` [GSK1669921], for which the “%Inh” value came out at 13%. Regarding `COCCOCCOc1cc2ncc3c4ccc(C#N)cc4[nH]c3c2cc1OC`, the “%Inh” value is on record as 4%.

As to `COc1cccc(C2=C(Nc3ccc(Cl)c(C(=O)O)c3)C(=O)NC2=O)c1` [SB-390769], the “%Inh” value was 25%. The same measure for `Oc1cc(Nc2ccnc3cc(I)ccc23)ccc1F` [GW552771]: 0%.

For the molecule `Cc1ccc(S(=O)(=O)Nc2ccc(Nc3nccc(Nc4cccc5[nH]ncc45)n3)cc2)cc1` [GSK581271], the “%Inh” value was found to be 0%.

Consider `Cc1ccc(C(=O)N2CC[C@@H](O)C2)cc1-n1c(C)cc(OCc2ccc(F)cc2F)c(Br)c1=O`, for which the “%Inh” value came out at 0%.

Take `COC(=O)Nc1nc2cc(Oc3ccc(NC(=O)Nc4cc(C(F)(F)F)ccc4F)cn3)ccc2[nH]1.Cl.Cl` [GW681170]: the “%Inh” value was found to be 3%. The same measure for `COc1cc(Nc2nccc(N3CCC(NC(=O)c4cc5ccccc5s4)C3)n2)cc(OC)c1OC` (stereo not shown) [GSK1379760]: 0%; for `O=C(Nc1cccc(-c2nn3ccccc3c2-c2ccnc(Nc3cccc(F)c3)n2)c1)c1c(F)ccc(F)c1Cl` [GSK357952]: 0%. On to `O=C(Nc1ccccc1F)NC1CCN(c2ccnc(Nc3ccc(F)cc3)n2)CC1` [GSK1379800], for which the “%Inh” value was found to be 2%. On to `O=c1[nH]cc(-c2ccc(N3CCOCC3)cc2)c2sc(-c3cn[nH]c3)cc12` [GSK2276055], for which the “%Inh” value is 0%.

In the case of `COc1cccc(C(=O)Nc2cccc(Oc3ccc4nc(NC(=O)C5CC5)cn4n3)c2)c1`, the “%Inh” value came to 48%. The same measure for `O=C(Nc1cccc(Oc2ccc3nc(NC(=O)C4CC4)cn3n2)c1)c1ccccc1C(F)(F)F`: 2%. The same measure for `NCCCC(NC(=O)c1cc(Br)c(-c2ccnc3[nH]ccc23)s1)c1ccccc1.O=C(O)C(F)(F)F.O=C(O)C(F)(F)F` (stereo not shown) [GSK1287544]: 18%.

Turning to `COC(=O)Nc1nc2ccc(Oc3ccc(NC(=O)Nc4cc(C(F)(F)F)ccc4F)cc3)cc2n1C.Cl` [GW692089], the “%Inh” value was found to be 0%.

Turning to `COc1cc(Nc2nccc(-c3c(-c4cccc(NC(=O)c5c(F)cccc5F)c4)nn4ncccc34)n2)cc(OC)c1OC` [GSK327238], the “%Inh” value was found to be 9%.

Consider `CN1CCN(CCCNc2nccc(-c3c(-c4ccc(F)cc4)nn4cc(C(F)(F)F)ccc34)n2)CC1` [GW621581], for which the “%Inh” value came to 0%. With `Cc1ccc(C)c(NC(=O)NC2CCN(c3ccnc(Nc4ccc(F)cc4)n3)C2)c1` (stereo not shown) [GSK1379720], the “%Inh” value turned out to be 5%.

Regarding `Cc1cccc(Nc2nc(N[C@H]3CCNC3)ncc2C(N)=O)c1.Cl` [GSK2197149], the “%Inh” value is listed as 0%. The same measure for `COc1ccc(Nc2nccc(NCCNC(=O)c3cc4ccccc4s3)n2)cc1` [GSK1379896]: 9%; for `Nc1ncc(-c2cccnc2)c2scc(-c3ccc4c(c3)CCN4C(=O)Cc3ccccc3)c12` [GSK683281]: 12%; for `Cl.Cl.NCC(NC(=O)c1cc(-c2ccccc2)c(-c2ccnc3[nH]ccc23)s1)c1ccccc1` (stereo not shown) [GSK1321561]: 0%.

`Nc1ncc(-c2ccc3nccc(-c4ccncc4)c3c2)cc1S(=O)(=O)N1CCOCC1` [GSK1627798]: the “%Inh” value is 0%. The same measure for `CCn1c(-c2nonc2N)nc2c(C#CC(C)(C)O)ncc(OCCCCN)c21.O=C(O)C(F)(F)F.O=C(O)C(F)(F)F` [GSK507274]: 9%; for `Nc1n[nH]c2cnc(-c3ccccc3)cc12` [SB-642124]: 13%; for `Cl.c1ccc(-c2ccc3c(Nc4ccc5[nH]ncc5c4)ccnc3c2)nc1` [GW440137]: 0%. For `Nc1ncnc2c1nc(-c1ccccc1)n2-c1ccccc1` [SKF-97293], the “%Inh” value amounted to 0%.

Regarding `Cn1cc(-c2ccc3c(c2)CCN3C(=O)Cc2cccc(Cl)c2)c2c(N)ncnc21` [GSK2606590], the “%Inh” value is 0%.

`COc1cccc(-c2ccc3c(NC(=O)C4CC4)n[nH]c3n2)c1` [SB-710903]: the “%Inh” value is 9%.

Take `CC(=O)N1CCN(c2ccc(Nc3nccc(-c4sc(C(C)C)nc4-c4cccc(NS(=O)(=O)c5cccc(Cl)c5)c4)n3)cn2)CC1` [GSK1660437]: the “%Inh” value turned out to be 0%. Turning to `CC(C)(C)c1ccc2nccc(Nc3cccc(O)c3)c2c1` [GW856795], the “%Inh” value is 0%. On to `COc1cc2c(cc1OCCN1CCNCC1)ncc1c3ccc(C#N)cc3[nH]c21`, for which the “%Inh” value is on record as 0%.

For the molecule `O=C(Nc1cccc(-c2nn3ncccc3c2-c2ccnc(Nc3ccccc3)n2)c1)c1c(F)cccc1F` [GSK198271], the “%Inh” value came to 14%.

Source of the values: publication PMC5540273 (PLoS ONE, 2017).
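Further: KINOMEscan kinase panel screen.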
